This excerpt belongs to a sample that is enriched for hits.
TTR transcr act – activators of transthyretin transcription; SH-SY5Y TTR promoter Gaussia luciferase, luminescence; 100% = recombinant luciferase protein wells; activation, % at 16.7 µM; 1.3% of 92,000 active; AID 1117267;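 active means activation above the mean of all tested compounds plus 3 SD, cut at about 9.5% in these data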;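 further: cells exposed to compounds for one day before reading; 0% = median of all test compound wells on the plate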
HuH7 TTR inh – decreases TTR transcription in HuH7 cells in activator counter-screen; shares compounds with TTR transcr act; HuH7 TTR promoter-Gaussia luciferase reporter, luminescence; inhibition, % at 16.7 µM; 4% of 1,100 active; AID 1117279;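 active means average inhibition above the solvent-only control wells' mean plus 3 SD, cut at about 15% in these data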;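 further: 0% = cells with DMSO only and 100% = cells with inhibitor control FD; inhibitors lower well luminescence so higher value means more inhibition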
TTR up confirm – confirmation of human transthyretin transcription activators; shares compounds with TTR transcr act; SHSY5Y TTR promoter Gaussia luciferase, luminescence; 100% = purified Lucia enzyme wells, no cells; activation, % at 16.7 µM; 1,100 tested, under 10 active; AID 1117280;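 active means mean activation above a set limit taken from the earlier primary screen, cut at about 11% in these data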;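 further: 0% = DMSO-treated cells and 100% = recombinant Lucia luciferase without cells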
The depositor's hits bear a star.

SMILES | TTR transcr act | others
COc1ccc(C(C)(NC(C)=O)c2nc(-c3cc(F)cc(F)c3)cs2)cc1 (centres undefined) | -2
CCOC(=O)CCCCCC(=O)Nc1ccc2c(c1)C(=O)N([C@@H](C)CO)C[C@@H](C)[C@H](CN(C)C(=O)c1ccncc1)OCCCC[C@H](C)O2 | -2
CCCc1nn2c(=O)cc(COc3ccc(NC(=O)c4ccco4)cc3)nc2s1 | -2
O=C(NCCCc1ccccc1)[C@H](Cc1c[nH]c2ccccc12)NC1(C(=O)NCCc2c[nH]c3ccccc23)CCOCC1 | -2
CC(C)C[C@@H](COc1ccccc1)N1CCN(C)CCC1=O | 3
CC(C)c1ccc(N(C(=O)c2csnn2)C(C(=O)NC2CCCC2)c2cccnc2)cc1 (centres undefined) | -1
N#Cc1cccc(NC(=O)O[C@@H]2CC[C@@]34CCCN3C(=O)CCC[C@H]4C2)c1 | 2
Cc1ccc(CCNC(=O)CCNS(=O)(=O)c2ccc3c(c2)c(=O)n(C)c(=O)n3C)cc1 | 9.9* | HuH7 TTR inh=-6;TTR up confirm=-1
CCN1CCC(NC(=O)Nc2cccc(C(F)(F)F)c2)CC1 | 19* | HuH7 TTR inh=-14;TTR up confirm=0
O=C(Cn1cnc2ccccc2c1=O)NCCC(=O)N1CCN(Cc2ccccc2)CC1 | -2
O=C(OCC#CCSc1nnc(-c2c[nH]c3ccccc23)o1)c1ccc(F)cc1 | 0
CC(C)N1CCCCC(NC(=O)c2ccccc2)C1=O (centres undefined) | 1
COc1ccc(C)cc1NC(=O)C1CCC(CNc2c(N3CCOCC3)c(=O)c2=O)CC1 (centres undefined) | 0
CCSc1nc(C)c(C(C)=O)cc1C#N | 0
CCCCN1CC(=O)N2[C@H]3c4ccc(OC)cc4OC[C@@H]3[C@H](c3ccccc3)[C@]2(C)C1=O | 2
CCOC(=O)[C@@]12CCC3=C1N(CCC3)C(=O)[C@H](CC(=O)NCC1CCCCC1)C2 | 2
CCCCN1C(=O)N2CCc3ccccc3C2CS1(=O)=O (centres undefined) | -1
CC(=O)c1ccc(N2C(=NC(=O)COc3ccccc3)SC3CS(=O)(=O)CC32)cc1 (centres undefined) | 10* | HuH7 TTR inh=-10;TTR up confirm=0
Cc1cccc(NC(=O)CSc2c3c(nc4ccccc24)CCC3)n1 | 1
N/C(=N\OC(=O)c1ccc(OCC(F)(F)F)nc1)c1ccc(Cl)cc1 | 1
CS(=O)(=O)c1ccc(C(=O)OCC#CCSc2nnc(-c3cccc4ccccc34)o2)cc1 | -1
Cc1ccc(S(=O)(=O)n2c(N)nc3cc(C)c(C)cc32)cc1 | 2
CCN(CC)CCNC(=O)C(=O)Nc1cc2c3c(c1)CC(=O)N3CCC2 | 6
CCOC(=O)CCN(C(=S)Nc1ccccc1)C1CCCCC1 | 0
COc1ccccc1C(=O)C1CCCN(C(=O)c2cc(CC(C)C)nc(C)n2)C1 (centres undefined) | 19* | HuH7 TTR inh=-15;TTR up confirm=0
SMILES | TTR transcr act | others
CCCCNCc1cc(OCC)c(OCC(N)=O)cc1Br | 18* | HuH7 TTR inh=-5;TTR up confirm=2
CCOC(=O)c1[nH]c2ccccc2c1NC(=O)NC(C)C | 1
Cc1c(-c2nc(-c3cccnc3)no2)cccc1[N+](=O)[O-] | -1
CCc1noc(C)c1C(=O)OCC(=O)Nc1nc(-c2ccc(F)c(F)c2)cs1 | -1
CCC(C)(C)n1nnnc1C(c1ccc(C)cc1)N1CCCC1 (centres undefined) | 18* | HuH7 TTR inh=-7;TTR up confirm=1
COC(=O)CCN1CCN(S(=O)(=O)c2cccc(Br)c2)CC1 | 2
CCN(CC)C(=O)C1=C(C)N(Cc2ccc(OC)cc2)C(=O)C(CC(=O)NCc2cccs2)C1 (centres undefined) | 23* | HuH7 TTR inh=-18;TTR up confirm=1
O=C(Nc1ccccc1)OCCN1CCOCC1 | 0
COc1ccc(S[C@]2(C(=O)N3CCOCC3)CC(=O)N(c3ccsc3)[C@@H]2c2ccc(OC)cc2)cc1 | -1
O=C(CCCc1ccccc1)N1CCN(C2CCCCC2)CC1 | 1
CSc1ccc(S(=O)(=O)N2CCC(C(=O)NC3CC3)CC2)cc1 | 18* | HuH7 TTR inh=-18;TTR up confirm=1
CN(CC(=O)Nc1ccc(S(N)(=O)=O)cc1)Cc1ccccc1F | 16* | HuH7 TTR inh=-1;TTR up confirm=1
CCOC(=O)Cc1csc(NC(=O)CSc2nnc(-c3ccc(NS(=O)(=O)CC)cc3)o2)n1 | -3
O=c1cc(N2CCN(c3cccc(Cl)c3Cl)CC2)[nH]c(=O)n1C1CCCCC1 | 1
CCCC1CCC2(CCCN2CCOC(=O)Nc2ccccc2C)CC1 (centres undefined) | -2
COC(=O)C(CCCCNC(=O)OCc1ccccc1)NC(=O)CN (centres undefined) | 1
CC1(C)CC2CN(Cc3ccccc3)S(=O)(=O)N2C1 (centres undefined) | 0
COc1cc(NC(=O)c2ccccn2)ccc1NC(=O)c1ccccc1Cl | 0
COc1cc2oc(=O)ccc2cc1[C@H](O)[C@@H](O)C(C)(C)O | 8
COc1cccc2cc(C(C)N(CCCN3CCOCC3)C(=S)Nc3ccccc3C)oc12 (centres undefined) | 14* | HuH7 TTR inh=-6;TTR up confirm=-1
CCOC(=O)C1=C(C)NC(C)=C(C(=O)OCC)C1c1ccco1 | 0
COC(=O)c1ccc(NC(=O)CCN2CCN(CCC(=O)Nc3ccc(C(=O)OC)cc3)CC2)cc1 | -7
CCC(C)NCCCCOc1ccc(Br)cc1 (centres undefined) | 10* | HuH7 TTR inh=-6;TTR up confirm=0
N=c1c2c(ccn1Cc1ccccc1)Oc1ccc3ccccc3c1C2c1ccccc1 (centres undefined) | -4
CC(C)[C@H](NC(=O)N1CC(=O)Nc2ccccc21)C(=O)N[C@@H](Cc1ccccc1)C(=O)O | 2
SMILES | TTR transcr act | others
O=C1CCC[C@H]2C[C@H](NCc3cccc(F)c3)CC[C@]23CCCN13 | 0
CCCc1nc2cc(C)c(Br)c(C)n2c1CC1CCCCC1 | -2
O=C(CSc1cccc[n+]1[O-])Nc1ccc(Br)cc1Br | 0
CC(=O)c1csc(Nc2ccccc2Cl)n1 | 12* | HuH7 TTR inh=-13;TTR up confirm=0
COc1cc(C(=O)N2CCN(C(=O)C3COc4ccccc4O3)CC2)cc(OC)c1OC (centres undefined) | 0
Cc1cccc(N2CCN(S(=O)(=O)c3c(C)[nH]c(C)c3C(=O)N3CCCC3)CC2C)c1 (centres undefined) | 2
O=C(Nc1ccc([N+](=O)[O-])cc1)NN1CCCCCC1 | 0
Cc1ccc(C(=O)OCC(=O)Nc2cc(C(C)(C)C)nn2-c2ccccc2)c(O)c1 | 1
CCOc1ccc(NC(=O)CN2C(=O)c3cccc4cccc2c34)cc1 | 4
O=C(Nc1nc2ncccn2c1-c1ccc(F)cc1)c1ccc(F)cc1 | -1
CC(C)n1nnnc1C1(C)CSCC(=O)N1Cc1cccc(F)c1 (centres undefined) | -1
COc1ccccc1C1=NOC(Cn2c(=O)c3c(ncn3C)n(C)c2=O)C1 (centres undefined) | 16* | HuH7 TTR inh=-15;TTR up confirm=1
CCCc1cc(=O)[nH]c(SCC(=O)Nc2ccc3ccccc3c2)n1 | 1
O=S1(=O)c2c(cccc2N2CC[C@@H](O)C2)O[C@H]2CCN1C2 | -1
Nc1nonc1C(=O)NCCNC(=O)c1ccc(Cl)c(Cl)c1 | 4
